Where “and” joins values, the source holds several entries; their conditions need not be identical. Equal values may be shown once. The campaign covered roughly 5,500 compounds. About 2,000 (36%) were called active. Not shown: some 18% with an inconclusive outcome. Rule as the data show it: active = normalized growth mostly below about 0.91 (no sharp cut-off); inconclusive = no clear call, values can overlap the other calls; inactive = mostly above about 0.92. The list shows a part of the results. A structure can be active in one record and inactive in another.
Assay: chemical genetic growth profiling, strain panel (AID 1159580);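 also: tested at 20 µM; growth read once vehicle control cultures reached saturation at 30 °C; 1 = growth at the plate median or of vehicle wells; lower values mean less growth of the strain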
Conditions: growth OD

Q: With `CSc1ccc2c(c1)N(CCC1CCCCN1C)c1ccccc1S2` (stereo not given) as the compound, how does the normalized growth (S. cerevisiae deletion strains, locus YJR075W, strain HOC1, stronger effect = lower value) read?
A: 0.823 (active)

Q: And the normalized growth (S. cerevisiae deletion strains, locus YKL009W, strain mrt4, stronger effect = lower value)?
A: 0.978 (inactive)

Q: And the normalized growth (S. cerevisiae deletion strains, locus YKL068W, stronger effect = lower value)?
A: 1.01 (inactive)

Q: What about the normalized growth (S. cerevisiae deletion strains, locus YKL085W, strain MDH1 (second series), stronger effect = lower value) of the same compound?
A: 1 (inactive)

Q: And the normalized growth (S. cerevisiae deletion strains, locus YKL085W, strain MDH1, stronger effect = lower value)?
A: 1 (inactive)

Q: What about the normalized growth (S. cerevisiae deletion strains, locus YKL160W, strain elf1, stronger effect = lower value) of the same compound?
A: 0.937 (inactive)

Q: What about the normalized growth (S. cerevisiae deletion strains, locus YKL190W, strain CNB1, stronger effect = lower value) of the same compound?
A: 0.0633 (active)

Q: What about the normalized growth (S. cerevisiae deletion strains, locus YKR001C, strain vps1, stronger effect = lower value) of the same compound?
A: 0.0672 (active)

Q: And the normalized growth (S. cerevisiae deletion strains, locus YKR026C, strain gcn3, stronger effect = lower value)?
A: 1.02 (inactive)

Q: And the normalized growth (S. cerevisiae deletion strains, locus YKR091W, strain srl3, stronger effect = lower value)?
A: 1.03 (inactive)

Q: What about the normalized growth (S. cerevisiae deletion strains, locus YLL001W, strain dnm1, stronger effect = lower value) of the same compound?
A: 0.964 (inactive)

Q: What about the normalized growth (S. cerevisiae deletion strains, locus YLL026W, stronger effect = lower value) of the same compound?
A: 0.981 (inactive)

Q: What about the normalized growth (S. cerevisiae deletion strains, locus YLL041C, strain sdh2, stronger effect = lower value) of the same compound?
A: 0.976 (inactive)

Q: What about the normalized growth (S. cerevisiae deletion strains, locus YLR027C, strain aat2, stronger effect = lower value) of the same compound?
A: 0.946 (inactive)

Q: And the normalized growth (S. cerevisiae deletion strains, locus YLR039C, strain RIC1, stronger effect = lower value)?
A: 0.175 (active)

Q: What about the normalized growth (S. cerevisiae deletion strains, locus YLR058C, strain SHM2, stronger effect = lower value) of the same compound?
A: 0.0859 (active)

Q: And the normalized growth (S. cerevisiae deletion strains, locus YLR102C, strain apc9, stronger effect = lower value)?
A: 0.176 (active)

Q: And the normalized growth (S. cerevisiae deletion strains, locus YLR113W, strain HOG1, stronger effect = lower value)?
A: 0.996 (inactive)

Q: What about the normalized growth (S. cerevisiae deletion strains, locus YLR221C, strain rsa3, stronger effect = lower value) of the same compound?
A: 0.932 (inactive)

Q: What about the normalized growth (S. cerevisiae deletion strains, locus YLR258W, strain gsy2, stronger effect = lower value) of the same compound?
A: 0.941 (inactive)

Q: And the normalized growth (S. cerevisiae deletion strains, locus YLR262C, strain YPT6 (second series), stronger effect = lower value)?
A: 1.1 (inactive)

Q: And the normalized growth (S. cerevisiae deletion strains, locus YLR262C, strain YPT6, stronger effect = lower value)?
A: 0.155 (active)

Q: What about the normalized growth (S. cerevisiae deletion strains, locus YLR268W, strain sec22, stronger effect = lower value) of the same compound?
A: 0.122 (active)

Q: What about the normalized growth (S. cerevisiae deletion strains, locus YLR320W, strain mms22, stronger effect = lower value) of the same compound?
A: 1 (inactive)

Q: And the normalized growth (S. cerevisiae deletion strains, locus YLR330W, strain CHS5, stronger effect = lower value)?
A: 0.0954 (active)

Q: What about the normalized growth (S. cerevisiae deletion strains, locus YLR342W, strain FKS1 (second series), stronger effect = lower value) of the same compound?
A: 0.07 (active)

Q: And the normalized growth (S. cerevisiae deletion strains, locus YLR342W, strain FKS1, stronger effect = lower value)?
A: 0.866 (active)

Q: And the normalized growth (S. cerevisiae deletion strains, locus YLR357W, strain rsc2, stronger effect = lower value)?
A: 0.996 (inactive)

Q: What about the normalized growth (S. cerevisiae deletion strains, locus YLR370C, strain arc18, stronger effect = lower value) of the same compound?
A: 0.962 (inactive)

Q: What about the normalized growth (S. cerevisiae deletion strains, locus YLR371W, strain rom2, stronger effect = lower value) of the same compound?
A: 0.116 (active)

Q: And the normalized growth (S. cerevisiae deletion strains, locus YLR384C, strain iki3, stronger effect = lower value)?
A: 0.984 (inactive)

Q: What about the normalized growth (S. cerevisiae deletion strains, locus YLR418C, strain cdc73, stronger effect = lower value) of the same compound?
A: 0.155 (active)

Q: And the normalized growth (S. cerevisiae deletion strains, locus YML016C, strain PPZ1, stronger effect = lower value)?
A: 0.0677 (active)

Q: What about the normalized growth (S. cerevisiae deletion strains, locus YML032C, strain rad52, stronger effect = lower value) of the same compound?
A: 0.484 (active)

Q: What about the normalized growth (S. cerevisiae deletion strains, locus YML120C, strain ndi1, stronger effect = lower value) of the same compound?
A: 0.971 (inactive)

Q: What about the normalized growth (S. cerevisiae deletion strains, locus YML124C, strain tub3, stronger effect = lower value) of the same compound?
A: 0.282 (active)

Q: What about the normalized growth (S. cerevisiae deletion strains, locus YMR058W, strain fet3, stronger effect = lower value) of the same compound?
A: 0.859 (active)

Q: What about the normalized growth (S. cerevisiae deletion strains, locus YMR078C, strain ctf18, stronger effect = lower value) of the same compound?
A: 1.04 (inactive)

Q: What about the normalized growth (S. cerevisiae deletion strains, locus YMR125W, strain sto1, stronger effect = lower value) of the same compound?
A: 0.95 (inactive)

Q: What about the normalized growth (S. cerevisiae deletion strains, locus YMR129W, stronger effect = lower value) of the same compound?
A: 0.977 (inactive)

Q: What about the normalized growth (S. cerevisiae deletion strains, locus YMR205C, strain PFK2, stronger effect = lower value) of the same compound?
A: 0.966 (inactive)

Q: What about the normalized growth (S. cerevisiae deletion strains, locus YMR223W, strain ubp8, stronger effect = lower value) of the same compound?
A: 0.142 (active)

Q: And the normalized growth (S. cerevisiae deletion strains, locus YMR231W, strain pep5, stronger effect = lower value)?
A: 0.32 (active)

Q: What about the normalized growth (S. cerevisiae deletion strains, locus YMR263W, strain SAP30, stronger effect = lower value) of the same compound?
A: 0.569 (active)

Q: What about the normalized growth (S. cerevisiae deletion strains, locus YMR307W, strain GAS1, stronger effect = lower value) of the same compound?
A: 0.123 (active) and 0.981 (inactive)

Q: And the normalized growth (S. cerevisiae deletion strains, locus YNL067W, strain RPL9B, stronger effect = lower value)?
A: 0.221 (active)

Q: And the normalized growth (S. cerevisiae deletion strains, locus YNL071W, strain lat1, stronger effect = lower value)?
A: 1.05 (inactive)

Q: And the normalized growth (S. cerevisiae deletion strains, locus YNL128W, strain TEP1, stronger effect = lower value)?
A: 1 (inactive)

Q: What about the normalized growth (S. cerevisiae deletion strains, locus YNL153C, strain GIM3, stronger effect = lower value) of the same compound?
A: 0.0926 (active)

Q: And the normalized growth (S. cerevisiae deletion strains, locus YNL175C, strain NOP13, stronger effect = lower value)?
A: 1.07 (inactive)

Q: What about the normalized growth (S. cerevisiae deletion strains, locus YNL183C, strain NPR1, stronger effect = lower value) of the same compound?
A: 0.944 (inactive)

Q: What about the normalized growth (S. cerevisiae deletion strains, locus YNL197C, strain WHI3, stronger effect = lower value) of the same compound?
A: 1.05 (inactive)

Q: And the normalized growth (S. cerevisiae deletion strains, locus YNL209W, strain ssb2, stronger effect = lower value)?
A: 0.856 (active)

Q: And the normalized growth (S. cerevisiae deletion strains, locus YNL224C, strain SQS1, stronger effect = lower value)?
A: 1.11 [resistant] (active)

Q: And the normalized growth (S. cerevisiae deletion strains, locus YNL233W, strain BNI4, stronger effect = lower value)?
A: 0.0906 (active)

Q: What about the normalized growth (S. cerevisiae deletion strains, locus YNL248C, strain rpa49, stronger effect = lower value) of the same compound?
A: 0.978 (inactive)

Q: And the normalized growth (S. cerevisiae deletion strains, locus YNL250W, strain rad50, stronger effect = lower value)?
A: 1 (inactive)

Q: And the normalized growth (S. cerevisiae deletion strains, locus YNL271C, strain bni1, stronger effect = lower value)?
A: 1 (inactive)

Q: What about the normalized growth (S. cerevisiae deletion strains, locus YNL298W, strain CLA4, stronger effect = lower value) of the same compound?
A: 1 (inactive)

Q: And the normalized growth (S. cerevisiae deletion strains, locus YNL307C, strain MCK1, stronger effect = lower value)?
A: 0.1 (active)

Q: And the normalized growth (S. cerevisiae deletion strains, locus YNL322C, strain KRE1 (second series), stronger effect = lower value)?
A: 1.04 (inactive)

Q: And the normalized growth (S. cerevisiae deletion strains, locus YNL322C, strain KRE1, stronger effect = lower value)?
A: 0.0818 (active)

Q: What about the normalized growth (S. cerevisiae deletion strains, locus YNR049C, strain mso1, stronger effect = lower value) of the same compound?
A: 0.968 (inactive)

Q: And the normalized growth (S. cerevisiae deletion strains, locus YNR052C, strain pop2, stronger effect = lower value)?
A: 0.133 (active)

Q: And the normalized growth (S. cerevisiae deletion strains, locus YOL006C, strain TOP1, stronger effect = lower value)?
A: 0.115 (active)

Q: And the normalized growth (S. cerevisiae deletion strains, locus YOL012C, strain htz1)?
A: 0.211 (inactive)

Q: What about the normalized growth (S. cerevisiae deletion strains, locus YOL147C, strain pex11, stronger effect = lower value) of the same compound?
A: 0.176 (active)

Q: What about the normalized growth (S. cerevisiae deletion strains, locus YOR001W, strain rrp6, stronger effect = lower value) of the same compound?
A: 0.956 (inactive)

Q: What about the normalized growth (S. cerevisiae deletion strains, locus YOR061W, strain CKA2, stronger effect = lower value) of the same compound?
A: 0.0575 (active)

Q: And the normalized growth (S. cerevisiae deletion strains, locus YOR069W, strain VPS5, stronger effect = lower value)?
A: 0.36 (active)

Q: And the normalized growth (S. cerevisiae deletion strains, locus YOR070C, strain gyp1, stronger effect = lower value)?
A: 0.948 (inactive)

Q: And the normalized growth (S. cerevisiae deletion strains, locus YOR080W, strain dia2, stronger effect = lower value)?
A: 0.976 (inactive)

Q: What about the normalized growth (S. cerevisiae deletion strains, locus YOR083W, strain WHI5 (second series), stronger effect = lower value) of the same compound?
A: 0.774 (active)

Q: What about the normalized growth (S. cerevisiae deletion strains, locus YOR083W, strain WHI5, stronger effect = lower value) of the same compound?
A: 0.915 (inactive)

Q: What about the normalized growth (S. cerevisiae deletion strains, locus YOR106W, strain vam3, stronger effect = lower value) of the same compound?
A: 0.88 (inactive)

Q: And the normalized growth (S. cerevisiae deletion strains, locus YOR136W, strain idh2, stronger effect = lower value)?
A: 0.139 (active)

Q: And the normalized growth (S. cerevisiae deletion strains, locus YOR144C, strain elg1, stronger effect = lower value)?
A: 0.541 (active)

Q: What about the normalized growth (S. cerevisiae deletion strains, locus YOR184W, strain ser1, stronger effect = lower value) of the same compound?
A: 0.128 (active)

Q: And the normalized growth (S. cerevisiae deletion strains, locus YOR231W, strain MKK1, stronger effect = lower value)?
A: 1 (inactive)

Q: And the normalized growth (S. cerevisiae deletion strains, locus YOR265W, strain rbl2, stronger effect = lower value)?
A: 0.961 (inactive)

Q: What about the normalized growth (S. cerevisiae deletion strains, locus YOR270C, strain vph1, stronger effect = lower value) of the same compound?
A: 0.866 (inactive)

Q: And the normalized growth (S. cerevisiae deletion strains, locus YOR290C, strain snf2, stronger effect = lower value)?
A: 0.981 (inactive)

Q: And the normalized growth (S. cerevisiae deletion strains, locus YOR316C, strain cot1, stronger effect = lower value)?
A: 0.132 (active)

Q: What about the normalized growth (S. cerevisiae deletion strains, locus YPL051W, strain arl3, stronger effect = lower value) of the same compound?
A: 0.881 (active)

Q: And the normalized growth (S. cerevisiae deletion strains, locus YPL078C, strain atp4, stronger effect = lower value)?
A: 0.989 (inactive)

Q: What about the normalized growth (S. cerevisiae deletion strains, locus YPL106C, strain sse1, stronger effect = lower value) of the same compound?
A: 1.02 (inactive)

Q: And the normalized growth (S. cerevisiae deletion strains, locus YPL240C, strain hsp82, stronger effect = lower value)?
A: 0.98 (inactive)

Q: What about the normalized growth (S. cerevisiae deletion strains, locus YPL241C, strain CIN2, stronger effect = lower value) of the same compound?
A: 0.107 (active) and 0.972 (inactive)

Q: And the normalized growth (S. cerevisiae deletion strains, locus YPL256C, strain CLN2, stronger effect = lower value)?
A: 0.975 (inactive)

Q: And the normalized growth (S. cerevisiae deletion strains, locus YPR119W, strain clb2, stronger effect = lower value)?
A: 0.31 (active)

Q: What about the normalized growth (S. cerevisiae deletion strains, locus YPR141C, strain kar3, stronger effect = lower value) of the same compound?
A: 1.02 (inactive)

Q: What about the normalized growth (S. cerevisiae deletion strains, locus YPR163C, strain tif3, stronger effect = lower value) of the same compound?
A: 0.0768 (active)

Q: And the normalized growth (S. cerevisiae deletion strains, locus YPR167C, strain met16, stronger effect = lower value)?
A: 0.196 (active)

Q: What about the normalized growth (S. cerevisiae deletion strains, strain wtn01, stronger effect = lower value) of the same compound?
A: 0.0859 (active)

Q: What about the normalized growth (S. cerevisiae strains, strain wild type, stronger effect = lower value) of the same compound?
A: 0.0579 (active)

Source: PubChem BioAssay AID1159580 (chemical genetic matrix, 2015)
